SMILES strings stand for the structures. Inconclusive results are not listed. Where a call stands in place of a potency, no number is given. Active and inactive are the calls of the source. The call rests on the fitted dose curve; in most records, active means well fitted curve in the direction sought with a large enough effect; inconclusive means small, poorly fitted or top-dose-only effect, or another doubt; inactive means no such curve, though single readings can be large or run the other way.
Potency means the concentration at half of the fitted maximal effect.

This experiment is described as follows: Cytotoxicity counterscreen for NFkB agonists and antagonists (AID 624476).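 Further: cells exposed to compound for 48 hours.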 Particulars: NFkB reporter cell line viability counterscreen; series mostly up to 46.1 µM. (In general: A counterscreen serves to expose hits that act by an unwanted route or on another target.)
Consider `O=C(O)[C@@H](c1ccc(OCc2ccc3ccccc3n2)cc1)C1CCCC1`, for which the Potency entry was “inactive”.
With `Cc1csc(NC(=O)c2sc3nc4c(c(C(F)(F)F)c3c2N)CCC4)n1` the entry was “inactive”; with `c1ccc(-c2nn3c(c2-c2ccnc4cc(OCCN5CCOCC5)ccc24)CCC3)nc1`, “inactive”.
As to `NC(=O)c1ccc(-c2nc(-c3ccc4c(c3)OCCO4)c(-c3ccccn3)[nH]2)cc1`, the Potency entry is “inactive”.
In the case of `CCCCCCCc1ccc(CCc2cccc(O)c2C(=O)O)cc1` it was 23.5 µM (active).
In the case of `NC(=O)c1ccc(-c2nc(-c3ccc4c(c3)OCO4)c(-c3ccccn3)[nH]2)cc1` it was “inactive”.
In the case of `O=C(Nc1nc2ccccc2n1CCN1CCOCC1)c1cccc([N+](=O)[O-])c1` it was “inactive”; in that of `CC(C)(N)C(=O)N[C@H](COCc1ccccc1)C(=O)N1CCC2(CC1)CN(S(C)(=O)=O)c1ccccc12`, “inactive”.
In the case of `CCOc1cc(C(=O)Nc2ccc(Cl)c(-c3nc4ccccc4[nH]3)c2)cc(OCC)c1OCC`, the Potency entry was “inactive”.
In the case of `Cc1cnc(Nc2ccc(OCCN3CCCC3)cc2)nc1Nc1cccc(S(=O)(=O)NC(C)(C)C)c1` it was “inactive”; in that of `C[C@]1(c2nc3c(C(N)=O)cccc3[nH]2)CCCN1`, “inactive”; in that of `CC(C)OC(=O)C1=CN(C(=O)c2ccc(F)c(F)c2)CC(C)(C)c2c1[nH]c1ccccc21`, “inactive”.
With `Cc1cc(-c2nnc3n2CCCCC3)c(C)n1-c1ccc(F)cc1` the entry was “inactive”.
In the case of `CCOc1cc(N2CCC(O)CC2)ccc1Nc1ncc2c(n1)N(C)c1ccccc1C(=O)N2C` it was “inactive”; in that of `O=C(O)CCc1ccc(NCc2cccc(Oc3ccccc3)c2)cc1`, “inactive”.
Take `Nc1nccc(-c2ccc3noc(-c4ccc(Cl)cc4)c3c2)n1`: the Potency entry is “inactive”.

For the origin of these results see PubChem BioAssay (NCATS).
